Sm TGR inh: inhibitors of Schistosoma mansoni thioredoxin glutathione reductase. 360,000 tested, 3% active. Q962Y6. purified TGR, DTNB reduction, TNB absorbance 405 nm. AID 485364. Potency, µM (top dose mostly 114 µM), inactives show at the top dose activity change, negative = inhibition, actives largely listed as inhibitors; further: nearly all actives have a fitted effect of over 60% in size
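First, TGR (20 nM dispensed) and NADPH were mixed with compound. Second, a 15 min room-temperature incubation followed. Third, further NADPH and then DTNB were added to start the reaction. Finally, TNB absorbance was monitored kinetically.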
AmpC no deterg: blocks E. coli AmpC beta-lactamase in detergent-free assay; AID 485341; 330,000 tested, 0.52% active; AmpC nitrocefin hydrolysis, absorbance 480 nm, 0.0001% Triton; Potency, µM (top dose mostly 57.1 µM), for the others: top-dose activity change, negative = inhibition, hits mostly inhibitors; P00811;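 further: plate controls were no compound for no effect and no enzyme for full effect; nearly all actives have a fitted effect of over 20% in size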
Target sequence (P00811 whole entry, looked up): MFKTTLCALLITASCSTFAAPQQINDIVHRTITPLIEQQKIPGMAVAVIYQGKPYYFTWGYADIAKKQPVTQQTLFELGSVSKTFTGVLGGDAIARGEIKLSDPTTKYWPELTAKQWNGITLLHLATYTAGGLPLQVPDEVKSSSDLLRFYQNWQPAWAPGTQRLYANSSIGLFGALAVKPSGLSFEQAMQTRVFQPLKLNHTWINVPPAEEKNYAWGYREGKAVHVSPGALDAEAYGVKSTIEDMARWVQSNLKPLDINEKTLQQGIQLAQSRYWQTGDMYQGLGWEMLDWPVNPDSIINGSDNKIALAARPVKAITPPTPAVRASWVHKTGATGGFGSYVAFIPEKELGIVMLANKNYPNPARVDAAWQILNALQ
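20 mM phosphate pH 7.0 + 0.01% (detergent screen) or 0.0001% Triton X-100; 5.3 nM AmpC reagent; cpd preinc 15 min RT; nitrocefin (800 uM stock) to start; A480 q20 s × 4 min; Activity was normalised to no-enzyme and no-compound control wells.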
AmpC detergent: AmpC beta-lactamase inhibition with detergent present; AmpC hydrolysis of nitrocefin, absorbance 480 nm, 0.01% Triton; Potency, µM (titrated, usually from 114 µM), for the others: at the top dose activity change, negative = inhibition, usual class: inhibitors; 370,000 tested, 0.041% active;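 further: 0% = no-compound wells and -100% = no-enzyme wells; nearly all actives have a fitted effect of over 25% in size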
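AmpC (5.3 nM in the dispensed reagent) in 20 mM phosphate pH 7.0 with 0.01% (detergent screen) or 0.0001% Triton X-100 was preincubated with compounds for 15 min at room temperature. Nitrocefin was then added from an 800 uM solution, and hydrolysis was followed at 480 nm.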
Starred values were filed as active, the others as inactive; ? = inconclusive; . = no result given; [ ] = remark or other dose. Compounds with a hit are over-represented: about 3.3% of the library has one in this group of screens. The call rests on the fitted dose curve; in most records, active means well fitted curve in the direction sought with a large enough effect; inconclusive means small, poorly fitted or top-dose-only effect, or another doubt; inactive means no such curve, though single readings can be large; an effect the other way counts as inactive or inconclusive. Unless noted, on the % scale 0 is the no-effect control and ±100 the full control effect; potency means the concentration at half of the fitted maximal effect.

SMILES | Sm TGR inh | AmpC no deterg | AmpC detergent
C=CCNC(=O)c1ccc(-c2ccc([N+](=O)[O-])cc2)o1 | 17.8µM* | -34.8% | -12.6%
C=CCc1cccc(C=Nc2ccc(Br)cc2)c1O | 0.0% | -9.0% | -5.8%
CC1CCN(C(=O)C(Cc2ccccc2)n2cccc2)CC1 (configuration not stated) | ? | 10µM* | ?
Cc1ccc(S(=O)(=O)N(C)C)cc1NC(=O)CCc1c[nH]c2ccccc12 | -14.3% | -33.8% | 0.9%
O=C1CCN(Cc2ccccc2)S(=O)(=O)c2ccccc21 | 20µM* | -26.9% | 3.3%
CC(=O)NC(C)c1cc(Cl)c2cccnc2c1O (configuration not stated) | -10.2% | -12.1% | -1.8%
Cc1ccc(Nc2nc(-c3ccc(F)cc3)cs2)nc1 | 41.4% | -25.0% | 4.3%
Cc1c(Cl)cn2c(=O)cc(CN3CCN(c4ccc(F)cc4)CC3)nc2c1Cl | 50.1µM* | -30.2% | 5.7%
O=C(CSc1ccccn1)Nc1ccc(NC(=O)CSc2ccccn2)cc1 | . | -23.9% | -0.3%
COc1cccc(N(C(=O)CCl)C(C(=O)NCCc2ccccc2)c2cccs2)c1 (configuration not stated) | 10µM* | -17.0% | -9.8%
CCOC(=O)c1c(-c2ccc(F)cc2)csc1NC(=O)C1CC=CCC1C(=O)O (configuration not stated) | . | -18.2% | 0.1%
CS(=O)(=O)c1ccc(C(=O)OCc2nnc(-c3ccc(Cl)cc3)o2)cc1[N+](=O)[O-] | 2.51µM* | -9.2% | 2.7%
C=CCOc1ccccc1/C=N/NC(=O)c1ccc(Cl)cc1Cl | -14.2% | 25.1µM* | 0.5%
CC1Cc2ccccc2N1Cc1cc(=O)c(OCC(=O)Nc2ccccc2)co1 (configuration not stated) | 8.6% | 35.5µM* | -12.7%
CCc1cccc(NC(=O)CN2C(=O)COc3ccc(S(=O)(=O)Nc4ccccc4)cc32)c1 | 8.6% | . | 23.6%
O=C(/C=C/c1ccco1)N(Cc1ccccc1)C1CCS(=O)(=O)C1 (configuration not stated) | 3.16µM* | 17.7% | 1.7%
COC(=O)C1=C(C)NC2=C(C(=O)CCC2)C1c1ccsc1 (configuration not stated) | 6.0% | -6.7% | -12.0%
CN1CCN(c2ccc(Cl)cc2NC(=O)c2ccc(S(=O)(=O)N(C)C)cc2)CC1 | -4.5% | 21.6% | 0.6%
CCOc1ccc(C(=O)NC2CC(=O)N(c3ccc(C)cc3)C2)cc1OCC (configuration not stated) | -3.0% | . | -0.9%
O=C(O)CCc1ccc(-c2ccc(Br)cc2)n1-c1ccc(O)cc1 | 28.2µM* | -40.8% | -5.2%
COc1ccccc1CN(C)CC(=O)Nc1cccc2ccccc12 | -3.7% | -4.3% | 2.2%
OC[C@@H](O)[C@H](O)C(/C=N/Nc1ccccc1)=N\Nc1ccccc1 | 20µM* | 22.9% | -8.1%
CCN(C(=O)Cn1c(=O)n(-c2ccccc2)c(=O)c2ccc(C(=O)NCc3ccc4c(c3)OCO4)cc21)c1cccc(C)c1 | 1.4% | . | -7.2%
COc1ccc2c(c1)c(C(=O)N/N=C/c1ccc(Br)cc1)c(C)n2C | -1.1% | -19.8% | 6.6%
CC(C)=CCc1c(O)cc2c(c1O)C(=O)CC(c1ccc(O)cc1)O2 (configuration not stated) | -15.5% | ? | -3.4%
SMILES | Sm TGR inh | AmpC no deterg | AmpC detergent
COc1ccc(NC(=O)c2oc3ccccc3c2NC(=O)C23CC4CC(CC(C4)C2)C3)c(OC)c1 | -1.5% | . | 5.0%
O=C(CSc1nc(-c2cccs2)nc2cc(=O)[nH]n12)Nc1cccc(C(F)(F)F)c1 | 1.5% | . | 6.8%
O=[N+]([O-])c1nn(-c2ccc3c(c2)OCCO3)n(O)c1=Nc1ccccc1 | -5.6% | -13.2% | -3.0%
Cc1ccc(S(=O)(=O)NCCSCc2ccco2)cc1 | ? | -16.4% | 5.6%
COC(=O)c1cc2oc3ccccc3c2n1CC(=O)Nc1ccc(C)c(F)c1 | 9.4% | . | 15.4%
O=C1COc2ccc(C(=O)COC(=O)c3ccc([N+](=O)[O-])cc3Cl)cc2N1 | 39.8µM* | -18.0% | 3.0%
Cc1c(N/C=C/C(=O)c2cccs2)c(=O)n(-c2ccccc2)n1C | 44.7µM* | 36.1% | -15.0%
Cc1ccc2nc(COc3ccccc3NC(=O)c3ccc(F)cc3)cc(=O)n2c1 | -0.8% | . | -9.4%
Cc1nn(C)c(C(=O)Sc2ccccc2)c1[N+](=O)[O-] | 2.51µM* | -8.0% | -5.4%
COc1ccc2c(C)c(CCC(=O)NCc3cccc(Cl)c3)c(=O)oc2c1 | 16.0% | . | 10.2%
CC(C)COc1ccc(C(=O)CCN2CCCCC2)cc1 | 0.355µM* | 5.6% | 2.4%
N#Cc1c(N)sc(=S)c2c1CCCCC2 | 7.94µM* | -36.0% | -1.0%
CCC(=O)Nc1c(C)nn(-c2ccc(C)c(C)c2)c1C | 0.6% | -7.4% | -0.8%
Cc1ccc2nc3c(nc2c1C)C(O)=C3O | 7.94µM* | -29.7% | -7.1%
CC1=C(C(=O)Nc2ccccc2)C(c2ccccc2C)n2nc(SCC(=O)c3ccc(C)cc3)nc2N1 (configuration not stated) | -0.4% | . | 4.9%
CC1(C)Cc2c(C#N)c(N3CCN(C(=O)c4ccco4)CC3)nc(Cc3ccccc3)c2CO1 | 0.0% | -8.8% | ?
COc1ccc(CCNC(=O)/C=C\c2ccccc2)cc1OC | 7.4% | -25.0% | -14.8%
CCOc1ccc(N(C(=O)c2ccc(Cl)cc2)S(=O)(=O)c2ccc3c(c2)n(C)c(=O)n3C)cc1 | 1.2% | . | 1.1%
O=C(/C=C/c1ccc(Cl)cc1)c1ccc([N+](=O)[O-])o1 | ? | -17.0% | -0.1%
COc1ccc(N2C(=O)CC(N3CCCCC3)C2=O)cc1 (configuration not stated) | 31.6µM* | -5.9%[11.4 µM] | ?
C/C(=N/NC(=O)Cc1cccn1C)c1ccccc1 | 6.2% | 1.1% | -1.7%
Cc1ccc2[nH]cc(C(=O)CN3CCN(c4ccccn4)CC3)c2c1 | -33.4% | 6.8% | ?
Cc1ccc(Cl)cc1N1CCN(C(=O)CCCCCn2c(=O)[nH]c3ccccc3c2=O)CC1 | -5.3% | . | 3.2%
O=S(=O)(c1ccc2c(c1)CCCN2)N1CCCC1 | -10.7% | -15.1% | -0.4%
CCN(CC)c1nc2c(S(=O)(=O)c3ccccc3)nnn2c2ccc(Cl)cc12 | 0.8% | . | 16.5%
Cc1ccc(-c2nc(CN3CCCCC3)cc(CN3CCCCC3)c2O)cc1 | 20µM* | -2.3% | -2.0%
CCCSc1ccc([C@@H]2[C@@H]3C(=O)N(C)C(=O)[C@@H]3[C@]3(C(=O)OC)CCCN23)cc1OC | 20µM* | 172.9% | 1.7%
CC(C)(C)c1nc(CN2CCOCC2)cc(CN2CCOCC2)c1O | 0.5% | 48.5% | ?
